This is an account of results in PubChem BioAssay (NCATS).

Records with an inconclusive call do not appear. Entries that show only a call come without a potency. Active and inactive are the calls of the source. Calls come from the whole dose curve; as a rule, active = well fitted inhibition curve with a large enough effect; inconclusive = small, poorly fitted or top-dose-only effect, or effect the other way; inactive = no such curve, though single readings can be large or run the other way.
Potency is the fitted concentration of half-maximal effect.

A short description of this test: High Content Imaging Cell-Based qHTS for Inhibitors of the mTORC1 Signaling Pathway in MEF Cells (AID 2667). Particulars: series mostly up to 38.3 µM. Summed up: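 Immunofluorescence for rpS6 phosphorylation in MEFs of Tsc2-/-, p53-/- background rescued with WT Tsc2. Compound exposure lasted 24 hrs. Inhibition was scored against rapamycin-treated control wells.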
Turning to `CCCN1CCC[C@@H](c2cccc(O)c2)C1`, the Potency result was “inactive”.
The value for `N#C/C(=C/c1ccc(O)c(O)c1)C(N)=S` was “inactive”; that for `C[C@H](N)Cc1cccc(C(F)(F)F)c1` was “inactive”; that for `C=CCN(C1=NCCN1)c1c(Cl)cccc1Cl` was “inactive”.
For the molecule `CCCN1CCc2cccc3c2[C@H]1Cc1ccc(O)c(O)c1-3`, the Potency result is “inactive”.
The value for `C=CCN1CCc2cccc3c2[C@H]1Cc1ccc(O)c(O)c1-3` was 7.36 µM (active).
The value for `N=C(N)c1ccc(CS(=O)(=O)F)cc1` was “inactive”; that for `CCCC[N+]1(C)C2CC(OC(=O)[C@H](CO)c3ccccc3)CC1C1OC12` (some centres undefined) was “inactive”.
Regarding `COc1ccc2c(c1O)-c1cccc3c1[C@@H](C2)N(C)CC3`, the Potency entry was “inactive”.
Consider `CN1CC[C@@]2(C)c3cc(OC(=O)Nc4ccccc4)ccc3N(C)[C@@H]12`, for which the Potency entry is “inactive”.
The result for `CC(=O)OCC1=C(C(=O)O)N2C(=O)[C@@H](NC(=O)CCC[C@@H](N)C(=O)O)[C@H]2SC1` reads “inactive”; that for `CCN1C[C@@]2(COC)C3[C@@H](OC)C4[C@@H]1C3([C@@H]1C[C@]3(O)[C@H](OC(=O)c5ccccc5)[C@@H]1[C@]4(OC(C)=O)[C@@H](O)[C@@H]3OC)[C@H](OC)C[C@H]2O`, “inactive”; that for `CC(C)[C@@]1(NC(=O)[C@@H]2C[C@@H]3c4cccc5[nH]cc(c45)C[C@H]3N(C)C2)O[C@@]2(O)[C@@H]3CCCN3C(=O)[C@H](Cc3ccccc3)N2C1=O`, “inactive”.
On to `CC(C)(O)[C@@H]1C2OC(=O)[C@@H]1[C@]1(O)C[C@H]3O[C@]34C(=O)O[C@H]2[C@]14C` (tested in a mixture with another compound), for which the Potency entry was “inactive”.
